Results reported in PubChem BioAssay (NCI).
The panel holds about 83,000 compounds, 20% with a hit somewhere; the sample as a whole holds those more often.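 Testing used 96-well plates and a 48-hour single-concentration exposure. Example: -40 means 40% of the starting cells died.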 A number with no mark means an inactive call. Activity calls are given as the source filed them. How the source made its calls: active means growth percent below 10; inactive means the rest.

What was measured:
Test in all cases: NCI-60 one-dose screen, 48 h (100 = growth as untreated, 0 = no growth, -100 = all killed)
Conditions in all cases: 10 µM unless noted
NCI-H23 lung = system: NCI-H23 lung
NCI-H322M lung = system: NCI-H322M lung
HOP-62 NSCLC = system: HOP-62 NSCLC
NCI-H460 lung = system: NCI-H460 lung
HOP-92 NSCLC = system: HOP-92 NSCLC
A549/ATCC NSCLC = system: A549/ATCC NSCLC
786-0 renal = system: 786-0 renal
COLO 205 colon = system: COLO 205 colon
DU-145 prostate = system: DU-145 prostate
K-562 leukemia = system: K-562 leukemia
MALME-3M melanoma = system: MALME-3M melanoma
MDA-MB-231 breast = system: MDA-MB-231 breast
RXF 393 renal = system: RXF 393 renal
SF-268 CNS = system: SF-268 CNS
SF-295 CNS = system: SF-295 CNS
SF-539 CNS = system: SF-539 CNS
UACC-257 melanoma = system: UACC-257 melanoma
M14 melanoma = system: M14 melanoma
HCT-15 colon = system: HCT-15 colon
NCI-H522 lung = system: NCI-H522 lung

| Structure (SMILES) | growth (NCI-H23 lung) | growth (NCI-H322M lung) | growth (HOP-62 NSCLC) | growth (NCI-H460 lung) | growth (HOP-92 NSCLC) | growth (A549/ATCC NSCLC) | growth (786-0 renal) | growth (COLO 205 colon) | growth (DU-145 prostate) | growth (K-562 leukemia) | growth (MALME-3M melanoma) | growth (MDA-MB-231 breast) | growth (RXF 393 renal) | growth (SF-268 CNS) | growth (SF-295 CNS) | growth (SF-539 CNS) | growth (UACC-257 melanoma) | growth (M14 melanoma) | growth (HCT-15 colon) | growth (NCI-H522 lung) |
| --- | --- | --- | --- | --- | --- | --- | --- | --- | --- | --- | --- | --- | --- | --- | --- | --- | --- | --- | --- | --- |
| O=C(Nc1ccc(N2CCNCC2)cc1)c1[nH]ncc1Nc1cc(Oc2ccccc2)ncn1 | 20.6% | -5.19% (active) | 3.29% (active) | -47.1% (active) | -21% (active) | -49.8% (active) | 2.25% (active) | -49.1% (active) | 15.9% | 8.34% (active) | 58.4% | -20.9% (active) | -89.2% (active) | 35% | -70.2% (active) | -46.2% (active) | 29.7% | 12.9% | -35.9% (active) | – |
| Nc1ccc(-c2nc3cc(Oc4ccc(Oc5ccc6[nH]c(-c7ccc(N)cc7)nc6c5)cc4)ccc3[nH]2)cc1 | 78.6% | 118% | 107% | 95.2% | 104% | 96.8% | 92% | 75% | – | 94.9% | 81.4% | 103% | 107% | 113% | 63.4% | 102% | 95.8% | 94% | 100% | – |
| COc1cc(OC)cc(N2C(=O)N(Cc3ccc(C(C)(C)C)cc3)c3ccccc3S2(=O)=O)c1 | 82.8% | 83.3% | 95.2% | 93.9% | 56.1% | 93.3% | 73.7% | 83.6% | 96.2% | 33.3% | 64% | 77.4% | 60.2% | 89% | – | 87.2% | 105% | 85.2% | 67.9% | – |
| COc1cccc(C2=NN3C(C2)c2ccccc2OC3c2ccc(/C=C3\SC(=O)NC3=O)cc2)c1 (stereo not given) | 92.3% | – | 110% | 101% | 106% | 103% | 95.6% | 119% | 106% | 105% | 105% | 95.4% | 105% | 94.6% | 94.3% | 102% | 106% | 104% | 95.2% | 87.8% |
| O=C(/C=C/c1ccc(C(F)(F)F)cc1)c1ccc(Nc2nc(NCCO)nc(N3CCOCC3)n2)cc1 | 39.4% | 40.5% | 33% | 11.7% | 64% | 13.1% | -2.96% (active) | – | 13% | 5.46% (active) | 97% | 46.7% | 73.9% | 36% | 81.4% | 50.6% | 98.9% | 37.5% | 7.59% (active) | – |
| Cc1ccc(C)c(-c2csc(Nc3ccc(C)c(C)c3)n2)c1 | 57% | 91.1% | 62.3% | 38.5% | 27.1% | 43.6% | 65.9% | -54.6% (active) | – | -36.5% (active) | -86.3% (active) | 39.5% | 21.8% | 75.5% | -79.5% (active) | 25.1% | -58.6% (active) | -81.3% (active) | 12.4% | – |
| COc1ccccc1C(=O)/C=C/c1ccccc1 | 83.4% | 86.1% | 86.9% | 66.4% | 80.6% | 76.1% | 101% | 117% | 32.1% | 23.1% | 99.1% | 97.6% | – | 80% | 89.9% | 91.6% | 92.6% | 103% | 53.3% | – |
| COc1cc(C2CC(c3ccc(Nc4nc(NCCO)nc(N5CCOCC5)n4)cc3)=NN2c2cc(Cl)cc(Cl)c2)cc(OC)c1OC (stereo not given) | 56.7% | 72.6% | 67.2% | 22.2% | 32.7% | 36.6% | 12.5% | – | 67.5% | 21.9% | 77.6% | 49.2% | 5.08% (active) | 49.4% | 50.1% | 41.4% | 80.2% | 64.9% | 31.5% | – |
| O=C1c2cc(Cl)ccc2Oc2cc([N+](=O)[O-])ccc2N1c1ccc(F)cc1F | 94.1% | 92.5% | 87.8% | 93.2% | 98.9% | 66.7% | 93.6% | 96.5% | 89.8% | 78.8% | 103% | 83% | 89.6% | 72.9% | 94.6% | 96.7% | 91% | 99.2% | 86.9% | – |
| O=c1cc(-c2ccccc2)oc2cc(OCc3cn(Cc4ccc(F)cc4)nn3)cc(OCc3cn(Cc4ccc(F)cc4)nn3)c12 | 29.2% | 43.5% | 12.4% | 2.98% (active) | -18% (active) | 23.2% | 1.13% (active) | 68.4% | 40% | 45.5% | 15.2% | 9.1% (active) | -8.05% (active) | 21.8% | 38.9% | -10.5% (active) | 46.4% | 56.8% | 73.5% | – |
| Cc1ccc(Nc2nc(N)c3ccccc3n2)cc1Cl | 53.8% | 73.5% | 89% | 56.8% | 54.3% | – | 80.9% | 54.5% | 45.9% | 51.3% | – | 27.2% | 80.4% | 78.5% | – | 81.5% | 108% | 80.3% | 49.9% | – |
| COC(=O)[C@H](NC(=O)C1(C)CCC[C@]2(C)[C@H]3C[C@H]4C(C(C)C)=C[C@]3(CC[C@@H]12)[C@@H]1C(=O)CCC(=O)[C@@H]14)C(C)C (stereo not given in full) | 103% | 96.2% | 99.8% | 113% | 96.8% | 94.4% | 102% | – | 106% | 96.9% | 104% | 90.8% | 105% | 96.5% | 94.8% | 100% | 104% | 102% | 95.3% | – |
| C=C(C)CCC(C)N1CCC(N2CCC(C(=O)NCCc3ccccc3)CC2)CC1 (stereo not given) | 62.4% | 81% | 79% | 40.4% | 71% | 43.4% | 70.2% | 25.4% | 62.2% | 17% | 57.3% | 69.7% | 47.5% | 57.8% | 79.5% | 69% | 72.6% | 58% | 39.2% | – |
| O=C(CCN1C(=O)c2ccccc2C1=O)Nc1ccc(Cl)cc1 | 66.4% | 82.2% | 54.8% | 44.1% | 64.3% | 79.2% | 65.8% | 118% | 67.2% | 60.7% | – | 114% | – | 73.6% | 28.4% | 86.5% | 98.2% | 92.7% | 61.7% | – |
| CCN1C(=O)N(CC)C2C1NN=c1s/c(=C3\C(=O)N(CC(C)(C)C)c4ccccc43)c(=O)n12 (stereo not given) | 45% | 60.5% | 47% | 4.52% (active) | 78.6% | 30.1% | 39.9% | -38.1% (active) | 6.12% (active) | 4.89% (active) | 71.3% | 26% | 12.3% | 40% | 15.9% | -17.9% (active) | 71.4% | 18.3% | 14.2% | – |
| CCOC(=O)C1=C(C)N=c2s/c(=C\c3cc(Cl)ccc3O)c(=O)n2C1c1ccc(OC)cc1 (stereo not given) | 88.1% | 104% | 110% | 91.6% | 69.2% | – | 94.6% | 101% | 107% | 73.8% | 109% | 95.1% | 80.9% | 107% | 111% | 118% | 101% | 88.4% | 98.6% | – |
| COc1cc(/C=C2\CN(C)C/C(=C\c3cc(CN4CCCC4)c(O)c(OC)c3)C2=O)cc(CN2CCCC2)c1O | 52.2% | 84.7% | 82% | 34.1% | 66.8% | 85.6% | 72.2% | 49% | 60.8% | 19.4% | 86% | 58.9% | 68.9% | 61.3% | 100% | 68.2% | 93.7% | 99.1% | 88% | – |
